RecA intein inh = blocks M. tuberculosis RecA intein splicing | cell-free RecA intein splicing, fluorescence | inhibition, % (no concentration beside the values) | 290,000 compounds, 0.75% hits | AID 2221; in the data active = inhibition above about 30%; inconclusive = no clear call, values can overlap the other calls;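 also: 0% = vehicle wells and 100% = reference inhibitor control wells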
Mtb betalactam = beta-lactam sensitization of Mtb H37Rv. 330,000 compounds, 0.27% hits. inhibition, % at 25 µM. M. tuberculosis H37Rv growth with meropenem, percent inhibition. AID 434955; call rule not given here;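 also: growth measured after seven days incubation then overnight dye step; 0% = bacteria only wells and 100% = bacteria with antibiotic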
Mtb FBA inh = Mtb fructose-bisphosphate aldolase inhibition; purified M. tuberculosis FBA, fluorescence read-out; P9WQA3; 360,000 compounds, 2.3% hits; inhibition, % at 1 µM; AID 588726;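 also: 0% = vehicle and 100% = reference inhibitor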
Rv3671c protease = Rv3671c (M. tuberculosis) protease inhibition. inhibition, % at 5.96 µM. 320,000 compounds, 0.048% hits. P9WHR9; in the data active = inhibition above about 38%;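 also: extracellular domain of Rv3671c used as enzyme; 0% = enzyme with DMSO and 100% = no enzyme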
GDH-TPI counter-1 = counter-screen for M. tuberculosis FBA inhibitors: GDH-TPI coupled enzymes | GDH-TPI coupled enzyme counterscreen, NADH absorbance | inhibition, % at 4.8 µM | 360,000 compounds, 1.2% hits | AID 588335; in the data active = inhibition above about 30%;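 also: 0% = DMSO wells and 100% = wells lacking the enzyme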
Mtb UGM inh = inhibitors of M. tuberculosis UDP-galactopyranose mutase. purified UGM, fluorescence polarization probe displacement. 320,000 compounds, 0.06% hits. inhibition, % at 10 µM. P9WIQ1. AID 504406; in the data active = inhibition above about 10%, passing the limit was not always enough; inconclusive = no clear call, values can overlap the other calls
Mtb FBA confirm = Mtb FBA inhibition, confirmed; shares compounds with Mtb FBA inh; purified M. tuberculosis FBA, fluorescence read-out; inhibition, % at 1 µM; 5,600 compounds, 78% hits; AID 651616;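 also: 0% = vehicle wells and 100% = reference inhibitor wells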
GDH-TPI counter-2 = counter-screen for M. tuberculosis FBA inhibitors: GDH-TPI coupled enzyme inhibition; inhibition, % at 1 µM; 5,600 compounds, 81% hits; shares compounds with Mtb FBA inh; GDH-TPI coupled enzyme counterscreen, fluorescence; in the data active = inhibition above about 10%
Starred values were filed as active, the others as inactive; ? = inconclusive; . = not tested or not shown; + = active, no number. Sampled rows, rich in hits. Any-hit rate of the full collection: about 4%. Rule as the data show it, unless noted: active = inhibition above about 27%; inactive = the rest.

SMILES	RecA intein inh	Mtb betalactam	Mtb FBA inh	Rv3671c protease	GDH-TPI counter-1	Mtb UGM inh	Mtb FBA confirm	GDH-TPI counter-2
CN(C)CCCNC(=O)c1cccc(-c2cnc3cccnn23)c1	.	.	102*	.	5	.	+	+
O=C(Nc1ccc(-c2nnc(-c3ccccc3)o2)cc1)C(F)(F)F	0	28	1	-5	7	-1	.	.
Cc1ccccc1N(C(=O)c1snc(C(N)=O)c1N)C(C(=O)NCC1CCCO1)c1ccc(F)cc1 (configuration not stated)	-4	10	55*	0	0	2	3	0
CN(Cc1ccccc1)C(=O)CSc1n[nH]c(N)n1	-3	-3	1	-3	0	1	.	.
CC(C)C(=O)Nc1ccccc1-c1nc2ccccc2[nH]c1=O	1	0	0	8	-1	-2	.	.
Cc1ccc(C)c(S(=O)(=O)Nc2cc(SCC(=O)O)c(O)c3ccccc23)c1	.	9	-1	-147	4	1	.	.
Cc1ccccc1N/N=C1\CCCNC1=O	-3	0	0	-9	12	-1	.	.
O=C(NNS(=O)(=O)c1ccc(F)cc1)c1ccccc1F	-3	8	-3	3	-17	-3	.	.
O=C(Nc1ncn[nH]1)c1c(Cl)ccc(Cl)c1Cl	-2	-4	1	0	-4	3	.	.
Cn1c(/C=N/O)nc2ccccc21	-2	1	52*	-7	4	-4	21	10*
CC1=C(C(=O)OCc2ccccc2)C(c2cccc([N+](=O)[O-])c2)NC(=O)N1C (configuration not stated)	2	-13	1	7	8	-1	.	.
S=c1[nH]nc(-c2cccs2)n1Cc1ccccc1	1	2	28*	4	-1	1	86*	59*
Cc1cccn2c(=O)c3cc(S(=O)(=O)c4ccccc4)c(=N)n(Cc4ccco4)c3nc12	-217	-10	21	-5	6	5	.	.
COc1cccc(/C=N/n2c(N)c(S(=O)(=O)c3cccs3)c3nc4ccccc4nc32)c1	-1	4	3	-4	3	-1	.	.
COCc1c(C(=O)NC2CCCCC2)sc2cccc(F)c12	.	11	1	-12	16	0	.	.
CSC1=N/C(=C/c2cccnc2)C(=O)N1Cc1ccc(Cl)cc1	-3	-8	14	1	12	0	.	.
Cc1cc(C)cc(NC(=O)CN(Cc2ccccc2)S(C)(=O)=O)c1	2	-9	-7	-9	-3	-1	.	.
Cc1ccc2nc(Cl)cc(=O)n2c1	.	.	45*	.	26	.	130*	88*
CCn1cc([C@@H]2C[C@H]3CN(Cc4cccc(Cl)c4)C(=O)[C@]34CCCN24)c(C)n1	1	1	-3	5	4	-2	.	.
Cc1ccc(NS(=O)(=O)c2ccc(NC(=O)C(C)Sc3ccc(Cl)cc3)cc2)c(C)c1 (configuration not stated)	6	0	81*	-207	2	0	2	-3
COCCCn1c(C(=O)Nc2ccc3c(c2)OCO3)cc2c(=O)n3cccc(C)c3nc21	.	.	2	.	12	.	.	.
COc1ccc(CCNC(=O)C2CCCN(S(=O)(=O)c3ccccc3)C2)cc1 (configuration not stated)	-1	-17	2	-7	-11	-1	.	.
COc1ccc(NC(=O)CN(C)C(=O)c2cc(-c3ccccc3)nc3ccccc23)cc1	-8	2	1	-4	-6	-2	.	.
CCC(c1nnc(SCC(=O)NC2CCCCC2)n1Cc1ccccc1)N(C)C (configuration not stated)	11	-1	43*	-4	-7	-1	+	153*
Cc1cccc(C2=NN(c3ccccc3)[C@H](CO)[C@H]2c2ccc(Cl)cc2)c1	.	.	55*	.	-4	.	4	-1
SMILES	RecA intein inh	Mtb betalactam	Mtb FBA inh	Rv3671c protease	GDH-TPI counter-1	Mtb UGM inh	Mtb FBA confirm	GDH-TPI counter-2
Cn1c(=O)c2cc3ccccc3nc2n(C)c1=O	1	-6	36*	1	13	-2	59*	51*
Cc1ccc(CN2C(=O)c3ccccc3NC2c2cc(Br)ccc2O)cc1 (configuration not stated)	26	4	14	-47	7	-3	.	.
CN(C(=S)NC(=O)C12CC3CC(CC(C3)C1)C2)c1ccc(O)cc1	.	80	1	-4	0	0	.	.
Cc1csc2ncc(C(=O)NCc3ccccc3Cl)c(=O)n12	2	3	49*	1	11	0	107*	112*
CN(CC(=O)Nc1ccccc1Cl)C(=O)COC(=O)CNC(=O)c1ccc(Br)o1	0	7	4	15	6	1	.	.
CC(C)(C)c1ccc(/C=N/N2CCN(c3ccccn3)CC2)cc1	4	82	1	5	3	0	.	.
Cc1ccc(Nc2nc(N)c([N+](=O)[O-])c(NCc3ccco3)n2)cc1	4	5	1	-12	17	0	.	.
CNC(=S)N/N=C/c1ccc(-c2ccc(C(=O)O)cc2)o1	-4	-9	41*	7	53*	1	+	+
COc1ccc2nc(-c3ccc(F)cc3)sc2c1	5	40	98*	-7	9	-1	+	+
O=C(COC(=O)Cc1ccccc1F)Nc1ccc(Cl)cn1	3	-5	3	0	-2	-1	.	.
CCO[C@H]1c2c(ccc3ccc(=O)oc23)OC(C)(C)[C@@H]1O	.	1	59*	4	20	0	137*	96*
O=C(N/C(=C/C=C/c1ccccc1)C(=O)N1CCOCC1)c1ccccc1Cl	0	-10	3	7	22	-5	.	.
Oc1ccc(-c2cn3ccccc3n2)cc1O	-4	1	5	2	8	1	.	.
CCCOC(=O)c1ccc(NS(=O)(=O)c2cccs2)cc1	0	81	3	-3	5	6	.	.
CCOC(=O)c1[nH]c2cc(OC)c(OC)cc2c1NC(=O)CN(C)C1CCCCC1	1	-6	33*	1	40*	-2	8	-3
CC(=O)Nc1nnc(CCS(=O)(=O)c2ccc(C)cc2)s1	-1	1	-6	2	1	2	.	.
CN(C(=O)CNc1ccccc1Cl)C1CCS(=O)(=O)C1 (configuration not stated)	.	-8	3	-8	-1	1	.	.
O=C(O)COc1c(-c2ccco2)oc2ccccc2c1=O	-1	-3	46*	-8	25	0	+	+
COc1cccc(C2Nc3ccccc3C(=O)N2Cc2ccccc2)c1 (configuration not stated)	6	3	61*	1	-1	-3	24	18*
CCOC(=O)C1=C(C)OC(N)=C(C#N)C1c1cc2c(cc1[N+](=O)[O-])OCO2 (configuration not stated)	-7	3	33*	-28	8	-1	42*	26*
COc1ccc(/C=N/N2CCN(C)CC2)cc1OC	1	-8	3	-4	16	0	.	.
CCOCCCNC(=O)c1cc2c(=O)n(CC)c3ccccc3c2s1	-1	-4	59*	-6	12	-1	+	+
